# ST2 IL33 inh = inhibitors of human ST2 (IL1RL1) binding to IL-33; Q01638; AlphaLISA ST2-Fc/biotin-IL-33 interaction, 1 h; inhibition, % for hits at 17 µM; hit rate 2.3% among 78,000; AID 1259354; in the data active = inhibition above about 30%
# Target sequence (Q01638 whole entry, looked up): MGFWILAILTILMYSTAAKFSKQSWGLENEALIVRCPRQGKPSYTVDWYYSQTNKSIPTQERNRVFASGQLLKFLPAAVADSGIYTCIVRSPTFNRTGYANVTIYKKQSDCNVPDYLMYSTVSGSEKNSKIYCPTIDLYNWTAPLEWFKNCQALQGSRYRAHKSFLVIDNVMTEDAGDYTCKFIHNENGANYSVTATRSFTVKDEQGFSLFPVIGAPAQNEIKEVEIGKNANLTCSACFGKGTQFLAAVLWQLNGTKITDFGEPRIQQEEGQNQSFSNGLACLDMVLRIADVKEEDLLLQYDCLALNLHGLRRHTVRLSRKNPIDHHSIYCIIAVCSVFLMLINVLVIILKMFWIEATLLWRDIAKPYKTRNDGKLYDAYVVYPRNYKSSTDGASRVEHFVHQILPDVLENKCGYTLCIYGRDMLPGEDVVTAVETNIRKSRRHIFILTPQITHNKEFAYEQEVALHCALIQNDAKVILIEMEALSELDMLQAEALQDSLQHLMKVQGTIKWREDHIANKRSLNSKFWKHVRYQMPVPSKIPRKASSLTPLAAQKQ
# A number is an active result; - = inactive; ! = not confirmed by another sample. Shown is part of a subset that was picked to be rich in hits.
SMILES,ST2 IL33 inh
CCc1ccc(C(=O)c2c[nH]c3ccc(CC)cc3c2=O)cc1,-
c1nc(Nc2ccc(N3CCCCC3)cc2)c2c3c(sc2n1)CCCC3,58.0%
CC1=CC(=NS(=O)(=O)c2cccc([N+](=O)[O-])c2)C=CC1=O,-
CCc1ccc(N2C(=O)c3ccccc3NC2c2ccc3c(c2)OCO3)cc1 (stereo unspecified),-
CCC(C)c1ccc(OCCCCN2CCN(C)CC2)cc1 (stereo unspecified),39%
CCCCNC(=O)C1c2cc(OC)c(OC)cc2C(=O)N(C)C1c1ccccc1F (stereo unspecified),-
CC1=C[C@@H](CNC(=O)CC(C)(C)C)[C@H](C(C)C)C[C@H]1CC(=O)N1CCN(C)CC1,-
CCCc1ccc(Oc2coc3c(C)c(OCC)ccc3c2=O)cc1,-
Cc1ocnc1C(=O)N1CCC(c2nn(C)c(=O)n2Cc2ccccc2)CC1,-
O=C(Nc1ccc2c(c1)OCO2)c1cc(-c2ccccc2O)on1,-
Cc1ccc(C)c(S(=O)(=O)Nc2ccccc2Cl)c1,-
COc1ccc(CN2CC[C@H](c3nc4ncccc4[nH]3)C2)cc1,-
Cc1ccccc1-c1nc2cc(N=Cc3cc([N+](=O)[O-])ccc3O)ccc2o1,-
CCC(C)c1ccccc1OCCCCN1CCCC1 (stereo unspecified),-
O=C1C=C(NC2CCCCC2)CC(c2ccccc2)C1 (stereo unspecified),-
COc1cc(C)c(/C=C2/N=C(c3ccccc3)OC2=O)cc1C(C)C,-
CCOc1ccc(NC(=O)c2ccccc2Br)c([N+](=O)[O-])c1,36%
C[C@@H]1C(=O)O[C@H]2[C@H]1CC[C@@]1(C)Cc3sc(Nc4ccc(O)cc4)nc3[C@@H](C)[C@H]21,-
Cc1cc(N2CCCCC2)nc(N2CCN(S(=O)(=O)c3cccc(Cl)c3)CC2)n1,-
O=C(C1CC1)N1CCc2cc(S(=O)(=O)Nc3ccc(F)c(F)c3)ccc21,-
CC(C)C[C@@H]1N[C@H](C(=O)N2CCCCC2)Cc2cn(Cc3nccn3C)c3cccc1c23,-
CN(C)/C=C/C=C/C=C1\CCC/C(=C\C=C\N(C)C)C1=O,63.0%
Nc1c(C(=O)NCCc2ccccc2)nnn1Cc1cccc(F)c1,-
NC(=O)c1cccc(CC2CCN(C(=O)Cn3nc4ccccc4n3)C2)c1 (stereo unspecified),-
O=C(c1coc(CN2CCN(C/C=C/c3ccccc3)CC2)n1)N1CCSCC1,-
SMILES,ST2 IL33 inh
CCCn1cc(SCC(=O)Nc2ccc(F)cc2)c2ccccc21,-
COc1cc(-c2nnc3n2C(C)(C)Cc2ccccc2-3)cc(OC)c1OC,-
COc1ccc(N2CCN(Cc3cc(OC)c(O)c([N+](=O)[O-])c3)CC2)cc1,-
Cc1cccc(N2CCN(Cc3cc4c(cc3[N+](=O)[O-])OCO4)CC2)c1C,37%
COc1ccccc1/C=C/C1=NC(=C\c2ccccc2Cl)/C(=O)O1,-
CC1SC(c2ccc(Cl)c(Cl)c2)NC1=O (stereo unspecified),-
COc1cc(C=O)ccc1OCCCOc1ccc([N+](=O)[O-])cc1,-
COc1ccccc1OCC(=O)Nc1cccc(C(=O)Nc2nccs2)c1,-
COc1cc(/C=C2\SC(c3ccc(C)cc3)=NC2=O)cc(OC)c1O,80%
Cc1ccc(C)c(S(=O)(=O)N=C2C=C(Nc3ccccc3)C(=O)c3ccccc32)c1,88.0%
CC(C)NS(=O)(=O)c1cc(NC2CCCCC2)cc(C(=O)NC2Cc3ccccc3C2)c1,30%
Cc1cc(C(=O)N2CCCC(C(=O)c3ccc(Oc4ccccc4)cc3)C2)nn1C (stereo unspecified),-
O=C(Cc1cccs1)Nc1ccccc1NC(=O)Cc1cccs1,-
CCC(=O)N1N=C2c3cc(OC)ccc3CCC2C1c1cccc(F)c1 (stereo unspecified),-
O=C(Nc1ccc2c(c1)OCO2)c1ccc(Br)cc1,-
CCN(CC)c1ccc(C(=O)NCc2nc3cccnc3n2Cc2cccc(OC)c2)cc1,-
CCC(C)NC(=O)c1nn2c(c1Cl)NC(c1ccc(Cl)cc1)CC2C(F)(F)F (stereo unspecified),-
COC(=O)C1=C(NC(=O)c2cc(Cl)ccc2Cl)CCS1,-
Cc1ccc2nc(-c3ccc(NC(=O)c4ccc(Br)o4)cc3)oc2c1,-
CCOc1ccc(NC(=O)c2ccccc2OCC)c([N+](=O)[O-])c1,42%
N#Cc1c(NC(=O)c2ccc(N3C(=O)C4C5C=CC(C5)C4C3=O)cc2)sc2c1CCCC2 (stereo unspecified),-
Cc1cc2c(cc1O)NC(=O)CC2c1cc(=O)n2c3c(cccc13)CCC2 (stereo unspecified),-
N#Cc1c(N)n(CCN2CCOCC2)c2nc3ccccc3nc12,36.0%
COc1cccc(OC)c1-c1ccc2nc(CO)[nH]c2c1,-
COc1cc2c(cc1-c1[nH]cnc1-c1ccccc1)OCCCO2,-
SMILES,ST2 IL33 inh
COc1ccc2nc(N3CCC(C(=O)N4CCCC4)CC3)sc2c1,-
COc1cccc(Cl)c1-c1csc(C(N)=O)c1,-
O=[N+]([O-])c1c(Nc2ccccc2)sc2ccccc12,37%
O=C(Nc1ncc(S(=O)(=O)c2ccc([N+](=O)[O-])cc2)s1)c1ccccc1Br,-
N#CSC(C#N)Cc1cccc([N+](=O)[O-])c1 (stereo unspecified),37.0%
COc1ccc(S(=O)(=O)CCO)cc1N,-
N/C(=N/OC(=O)c1ccco1)c1ccc(Cl)cc1,-
O=C(Cn1c(=O)oc2ccccc21)Nc1ccc(Cl)cc1Cl,46.0%
CC1=C(C(=O)Nc2ccc(Cl)cc2)C(c2ccc([N+](=O)[O-])cc2)n2ncnc2N1 (stereo unspecified),-
COC(=O)c1ccc(Nc2nnc(Cc3ccc(OC)cc3)c(=O)[nH]2)cc1,-
O=C(c1ccc(S(=O)(=O)N2CCCC2)cc1)N1CCN=C1SCc1ccc(Cl)cc1,-
O=C1C(Nc2ccccc2)=CC(c2ccc(O)cc2)N1c1ccccc1 (stereo unspecified),-
Cc1ccccc1NC(=O)CNC(=O)[C@@H]1C[C@@H](NC(=O)c2cccs2)CN1,-
O=C(O)c1cccc(N2C(=O)C3C4C=CC(O4)C3C2=O)c1 (stereo unspecified),-
O=C(Nc1ccc(F)cc1)c1cc2cc3ccc(Cl)cc3nc2o1,37.0%!
c1ccc(Sc2c(-c3ccccc3)nc3ncccn23)cc1,-
COC(=O)c1cc(S(=O)(=O)Nc2ccccc2OC)c(Cl)cc1Cl,-
COC(=O)c1c[nH]n2c(=O)c(Cc3ccccc3F)c(C)nc12,-
CCC(C)NC(=O)c1cc(-c2ccc(Cl)c(Cl)c2)on1 (stereo unspecified),-
CN(C)c1ccc(/C=C(\C#N)c2ccc([N+](=O)[O-])cc2)cc1,-
Cc1cc(C)n(-c2ccc(-n3cnnc3)cc2)n1,-
CCc1ccc(CN2CCN(S(=O)(=O)c3ccc(Cl)cc3)CC2)cc1,-
CCOC(=O)C(CC)Oc1ccc2c(=O)c(Oc3cc(C)cc(C)c3)coc2c1 (stereo unspecified),-
CCN1C(=O)/C(=C2\SC(N)=NC2=O)c2cc(Br)ccc21,-
CC(=O)Nc1ccc(C(=O)Nc2cccc([N+](=O)[O-])c2)cc1,-
CSC1=N/C(=C\c2cc(Br)ccc2OCC(=O)O)C(=O)S1,-
CC(C)(C)c1ccnc(N[C@H]2CO[C@H]3[C@@H]2OC[C@@H]3NC(=S)NC2CCCCC2)n1,-
CCCCOC(=O)Nc1cc(C)cc(C)c1,-
COC(=O)C1=C(NC(=O)c2cc(C)cc(C)c2)CCS1,50.0%
CC1(C)CC(N2C(=O)OC(C)([C@H]3CC4C=CC3C4)C2(C)O)CC(C)(C)N1 (stereo partly specified),98.0%

# High-throughput results (PubChem)
